# PAFAH1B2 FP inh = inhibitors of human PAFAH1B2; P68402; recombinant PAFAH1B2, FP-rhodamine activity probe, fluorescence polarization; inhibition, % at 3.39 µM; 340,000 compounds, 1.2% hits;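 active = inhibition above the mean of all tested compounds plus 3 SD, cut at about 24% in these data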;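 also: 0% = enzyme with DMSO and 100% = wells lacking PAFAH1B2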
# Target sequence (P68402 whole entry, looked up): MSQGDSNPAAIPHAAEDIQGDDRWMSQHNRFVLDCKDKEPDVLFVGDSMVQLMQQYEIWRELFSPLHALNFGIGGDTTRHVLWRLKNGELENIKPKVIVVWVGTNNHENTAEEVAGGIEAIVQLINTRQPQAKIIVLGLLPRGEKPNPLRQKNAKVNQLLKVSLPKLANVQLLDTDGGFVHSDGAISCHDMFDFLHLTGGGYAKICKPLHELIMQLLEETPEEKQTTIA
# pPAFAH FP inh = inhibitors of human plasma PAF acetylhydrolase (pPAFAH); recombinant pPAFAH, FP-rhodamine probe fluorescence polarization; 330,000 compounds, 1.5% hits; inhibition, % at 3.39 µM;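 active = inhibition above the mean inhibition across the screen plus 3 SD, cut at about 25% in these data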;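 also: inhibitors block binding of the rhodamine activity-based probe so polarization drops; 0% = enzyme with DMSO and 100% = wells lacking pPAFAH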
# PAFAH2 inh = inhibitors of human PAFAH2; Q99487; 340,000 compounds, 0.99% hits; recombinant PAFAH2, FP-rhodamine activity probe, fluorescence polarization; inhibition, % at 3.39 µM;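 active = inhibition above the mean over all tested compounds plus 3 SD, cut at about 30% in these data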;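 also: inhibitors block probe labeling of enzyme so polarization drops; 0% = enzyme with DMSO and 100% = wells lacking PAFAH2 protein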
# Fam108B counter = counter-screen for RBBP9 inhibitors: inhibitors of mouse Fam108B | inhibition, % at 9.51 µM | 300,000 compounds, 0.33% hits | AID 1947 | recombinant Fam108B, FP-Rh probe fluorescence polarization;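 active = inhibition above the screen mean inhibition plus 3 SD, computed separately per campaign, cut at about 18% in these data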;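 also: inhibitors lower polarization as less probe binds the enzyme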
# PAFAH1B3 inh = PAFAH1B3 (human) inhibition. 340,000 compounds, 0.28% hits. inhibition, % at 3.39 µM. recombinant PAFAH1B3, FP-rhodamine probe, fluorescence polarization. AID 492972;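 active = inhibition above the screen-wide average of all tested compounds plus 3 SD, cut at about 25% in these data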;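 also: 0% = enzyme with DMSO only and 100% = wells lacking PAFAH1B3 protein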
# PME-1 primary = PME-1 (human) inhibition; 320,000 compounds, 0.53% hits; Q9Y570; inhibition, % at 5.9 µM; recombinant PME-1, FP-Rh probe fluorescence polarization;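 active = inhibition above the campaign mean of all compounds plus 3 SD, cut at about 26% in these data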;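 also: competitive labeling of PME-1 active site by serine hydrolase directed probe; 0% = PME-1 with DMSO and 100% = wells lacking PME-1 enzyme; inhibitors block probe labeling so polarization falls and inhibition rises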
# Target sequence (Q9Y570 whole entry, looked up): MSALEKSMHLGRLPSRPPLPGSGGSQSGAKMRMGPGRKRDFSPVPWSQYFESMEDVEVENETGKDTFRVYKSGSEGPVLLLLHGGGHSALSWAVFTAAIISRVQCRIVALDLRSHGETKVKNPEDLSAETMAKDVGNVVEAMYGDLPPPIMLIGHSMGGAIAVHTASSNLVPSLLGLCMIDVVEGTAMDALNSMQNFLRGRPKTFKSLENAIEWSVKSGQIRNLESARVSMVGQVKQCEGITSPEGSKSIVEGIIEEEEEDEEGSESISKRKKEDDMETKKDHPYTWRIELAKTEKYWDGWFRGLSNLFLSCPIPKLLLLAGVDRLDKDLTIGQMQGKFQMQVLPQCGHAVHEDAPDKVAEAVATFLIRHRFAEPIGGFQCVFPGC
# * hit, by the source's call; . = not tested or not shown. In the library only some 2.9% were active in any assay of this set; here they are far more common.
SMILES,PAFAH1B2 FP inh,pPAFAH FP inh,PAFAH2 inh,Fam108B counter,PAFAH1B3 inh,PME-1 primary
O=C(Nc1ccc(S(=O)(=O)Nc2ncccn2)cc1)C12CC3CC(CC(Cl)(C3)C1)C2,30*,13,6,.,10,.
O=C(C[C@@H]1C/C=C/CC[C@@H](Cc2ccc(F)cc2)C(=O)O[C@H](c2ccccc2)CNC1=O)NCCO,24*,3,-2,.,-5,.
Cc1nn(C(=O)CCCC(=O)NCc2ccccc2)c2ccccc12,2,4,-2,3,1,6
COC(=O)C1=C(C(=O)OC)[N+]2=C3N(C(=O)NC2(C)C)[C@H](CO)C[C@@]32c3ccccc3N(Cc3ccccc3)[C@@H]12,-7,0,4,4,8,1
CC1(OC(=O)CCc2ccccc2)C(=O)C=C2C=C(c3ccsc3)OC=C2C1=O (stereo not given),.,55*,.,6,.,9
COc1cc(Cl)cc(CN2CCC(CCC(=O)NC3CC3)CC2)c1OC,11,-2,0,-3,-2,-1
Cc1c(Cl)cccc1NC(=O)CSc1sc2c(O)cc(=O)[nH]c2c1C#N,8,20,-1,-2,4,-6
COc1ccc2nc(SCC(N)=O)cc(C)c2c1,-2,-8,11,1,-4,4
Cc1ccccc1C(=O)c1cccn1CC(=O)NCc1ccccc1Cl,3,4,1,0,10,-1
CCOC(=O)c1ccc(NC(=S)N2CCCC(C(=O)N3CCCC3)C2)cc1 (stereo not given),0,32*,1,-2,-1,-5
Cc1ccc(S(=O)(=O)NC(=O)N(CCC#N)Cc2ccccc2)cc1,10,13,-5,-1,3,8
CCCC1/C(=N/O)CC(c2ccccc2)NC1c1ccccc1 (stereo not given),5,27*,-1,3,2,-4
O=C(c1cc(-c2ccco2)on1)N1CCc2ccccc2C1,4,30*,0,1,-9,3
Cc1cccc(Nc2nc(-c3c(C)nc4ccccn34)cs2)c1,2,30*,1,6,14,7
CCCC[C@@H]1C=C(C(=O)O)[C@H](c2ccc(Cl)c(Cl)c2)N1S(=O)(=O)c1ccc(C)cc1,26*,-1,2,.,9,.
Cc1ccc(-c2csc3ncnc(SCc4ccc(C(=O)O)cc4)c23)cc1,.,29*,.,-7,.,-10
COc1ccc(C)cc1NC(=O)COC(=O)c1ccc2c(c1)OCO2,4,5,6,.,-4,-6
Cc1ccc(NS(=O)(=O)c2ccc3[nH]c(=O)sc3c2)cc1,22,29*,-1,5,-4,5
CCOC(=O)[C@H]1[C@H]2COc3ccc(Cl)cc3[C@@H]2N2C(=O)CN(Cc3ccco3)C(=O)[C@@]12C,5,-4,12,.,-12,1
CC(=O)NC(c1ccccc1)c1cc(Cl)c2cccnc2c1O (stereo not given),2,24,2,-3,6,-2
CCOC(=O)c1nn(-c2ccc(F)cc2)c(=O)cc1OCC(=O)N1CCN(c2ccccc2)CC1,4,4,-1,1,7,-2
CC(C(=O)N(C)C1CCS(=O)(=O)C1)N1C(=O)/C(=C/c2ccco2)SC1=S (stereo not given),0,22,-8,-4,-2,-8
Cc1ccc(S(=O)(=O)NN2C(=O)/C(=C/c3cccn3C)SC2=S)cc1,.,61*,.,1,.,2
Cc1ccc(-c2noc(CSc3nnc(Cc4ccccc4)n3-c3ccc(Cl)cc3)n2)cc1,20,25*,-2,-6,-4,-4
Cc1ccccc1S(=O)(=O)N1[C@@H](c2ccc(Br)cc2)C(C(=O)O)=CC[C@H]1c1ccc(Cl)cc1,84*,7,5,.,-5,.
SMILES,PAFAH1B2 FP inh,pPAFAH FP inh,PAFAH2 inh,Fam108B counter,PAFAH1B3 inh,PME-1 primary
O=C(CN1C(=O)S/C(=C\c2ccc(Cl)cc2)C1=O)NNC(=O)c1ccccc1O,2,29*,7,-1,4,-2
COc1ccc(-c2csc(N)n2)cc1,11,0,5,3,8,1
Cc1cc(C)c2nc(NNC(=O)c3ccc(S(=O)(=O)N4CCCC(C)C4)cc3)sc2c1 (stereo not given),3,29*,-2,7,6,3
COCCn1c(=O)[nH]c(=O)c2c1nc(-c1ccc(-c3ccc(Cl)cc3[N+](=O)[O-])o1)n2Cc1ccccc1,4,27*,4,17,3,15
COc1ccccc1C(=O)OCC(=O)Nc1ccccc1OC(F)F,-1,4,5,2,6,4
Cc1ccccc1-c1cc2nc(-c3ccc([N+](=O)[O-])cc3)cc(=O)n2[nH]1,4,2,10,0,10,-1
N#CC1(NC(=O)COc2ccc3ccc(=O)oc3c2)CCCCC1,5,-1,-1,2,6,-4
COc1ccccc1NC(=S)NCCc1ccc(Cl)cc1,34*,1,-3,1,5,5
O=C(Nc1ccccc1N1CCOCC1)c1cccc2c(Br)cccc12,4,3,-13,4,5,6
COc1cccc(OCC(=O)N(Cc2nc(-c3ccc(Cl)cc3)no2)C(C)C)c1,-2,26*,-7,-1,8,-2
Cn1c(COc2ccc(Cl)cc2)nnc1SCc1ncc(-c2ccccc2)o1,36*,-4,14,-1,12,1
O=C(Cc1ccccc1)NNC1CC(=O)N(c2ccc(Cl)cc2)C1=O (stereo not given),5,0,6,3,8,-7
COc1cccc2c1C1(O)C2CCCCCCCCCC12OCCCO2 (stereo not given),25*,.,11,.,0,.
c1ccc(OCc2nn3c(Cn4cnc5ccccc54)nnc3s2)cc1,27*,5,4,10,3,2
Cn1ccc(C(=O)OCC(=O)Nc2cccc3ccccc23)n1,-3,0,50*,-3,13,-2
CCOC(=O)CNC(=O)N1CCCC(N(C)CCc2ccccc2)C1 (stereo not given),2,-1,6,2,1,-2
O=C1CN(C(=O)c2ccc3nc(Cc4cccc(Cl)c4)oc3c2)CCN1,0,-1,-3,-2,6,4
O=C(CSc1ccccc1)NNC(=O)c1ccncc1,3,.,1,.,1,.
O=C(O)c1cc(-n2nnnc2SCc2ccccc2F)ccc1Cl,1,1,0,-1,2,3
CC(CS(=O)(=O)c1ccc2c(c1)NC(=O)CS2)C(=O)N1CCN(c2cccc(Cl)c2)CC1 (stereo not given),-1,25*,-2,1,0,6
O=C(c1cc2n(n1)C(C(F)(F)F)CC(c1ccco1)N2)N1CCN(c2ccccn2)CC1 (stereo not given),0,9,-6,3,9,4
COc1cccc(-c2nnc(SC(C(=O)c3c[nH]c4ccccc34)c3ccccc3)n2C)c1 (stereo not given),-3,-7,-2,-3,7,56*
O=C1NCCN(Cc2ccc(Cl)c(F)c2)C1CC(=O)N1CCCCO1 (stereo not given),2,5,10,7,4,3
Cc1ccc(OCCC(=O)OCC(=O)N2CCN(S(=O)(=O)c3ccc(Cl)cc3)CC2)cc1,28*,16,-6,4,4,9
